Screens: PubChem BioAssay, The Scripps Research Institute Molecular Screening Center
This is a sample that favours compounds with a hit; in the whole collection about 4% have one here.
S1P1 agonist: S1P1 (human) receptor agonism | S1P1 agonist cell-based reporter assay | AID 1044 | activation, % at 4.5 µM | 1.5% of 16,000 active; in the data active = activation above about 80%
PME-1 Maybr inh: inhibitors of human PME-1 in Maybridge library | Q9Y570 | recombinant PME-1, FP-Rh probe fluorescence polarization | inhibition, % at 9 µM | 0.5% of 16,000 active | AID 2291; in the data active = inhibition above about 30%
Target sequence (Q9Y570 whole entry, looked up): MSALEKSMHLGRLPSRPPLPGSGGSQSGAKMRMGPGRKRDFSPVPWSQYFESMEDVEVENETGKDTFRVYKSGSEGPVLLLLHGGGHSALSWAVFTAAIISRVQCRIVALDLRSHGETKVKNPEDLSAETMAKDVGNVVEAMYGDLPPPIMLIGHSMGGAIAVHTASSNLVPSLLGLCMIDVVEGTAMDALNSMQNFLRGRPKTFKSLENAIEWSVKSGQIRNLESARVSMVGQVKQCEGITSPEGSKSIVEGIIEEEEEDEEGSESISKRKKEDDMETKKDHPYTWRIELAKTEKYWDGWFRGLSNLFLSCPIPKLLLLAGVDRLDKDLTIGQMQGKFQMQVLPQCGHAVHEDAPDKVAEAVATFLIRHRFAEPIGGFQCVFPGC
KOR antag MB: blocks the human kappa opioid receptor, Maybridge compounds; P41145; OPRK1 cells, antagonist mode, fluorescence readout; inhibition, % at 9 µM; 0.4% of 16,000 active; AID 652031; in the data active = inhibition above about 50%
Nox1 inh: blocks human NADPH oxidase 1 activity | inhibition, % at 6.7 µM | AID 1792 | HT29 cells, luminol chemiluminescence ROS | 0.81% of 16,000 active | Q9Y5S8
Luminol counter: quenches luminol chemiluminescence in Nox1 counter-screen; HRP/luminol/H2O2 chemiluminescence counterscreen; inhibition, % at 6.7 µM; 0.4% of 16,000 active; note: reference of the scale not given here
NOTCH ag: activates NOTCH signaling in reporter cells; NOTCH signaling luciferase reporter cells, luminescence; activation, % at 2.5 µM; 0.4% of 15,000 active; AID 434982; in the data active = activation above about 2.2%
Numbers without * were called inactive. Cut-off read from the data, not from the text of the source, unless noted: active = inhibition above about 75%; inactive = the rest.

SMILES	S1P1 agonist	PME-1 Maybr inh	KOR antag MB	Nox1 inh	Luminol counter	NOTCH ag
O=C1OC2COC(=O)C2C=C1NC(=O)c1ccc(Cl)cc1 (centres undefined)	-12.6	-1.3	-2.9	-9.5	3.1	0.4
C/S(=N\S(=O)(=O)c1ccc(Cl)cc1)c1sc(Cl)c2c1C(=O)CC(C)(C)C2 (centres undefined)	82.6*	-7.0	12.2	-23.7	0.8	0.0
N/C(=N\OC(=O)c1ccc(OCC(F)(F)F)nc1)c1cccc(Cl)c1	94.7*	0.9	4.6	-35.0	-0.2	-0.6
Cc1c(-c2c(C#N)cnn2-c2ccc([N+](=O)[O-])cc2)sc2ccc(Cl)cc12	-6.2	2.9	9.2	39.4	-2.4	-0.4
O=C(NCCC1CC1(Cl)Cl)Nc1ccc(Cl)cc1Cl (centres undefined)	1.3	-1.9	1.0	-100.8	-1.2	-0.5
COc1ccc(C(C)=O)cc1CSc1ccc(Cl)cc1	16.6	10.1	6.4	16.8	-8.6	0.2
CCOC(=O)CSc1ccc(S(N)(=O)=O)cc1[N+](=O)[O-]	-0.8	5.7	3.7	27.1	-4.2	0.3
CN(C)c1ccc(/C=N/Nc2c(Cl)cncc2Cl)cc1	35.5	2.0	-15.1	102.4*	3.4	0.6
CCCn1c(=O)c(/C(N)=N/O)nn(-c2ccccc2)c1=O	-8.5	2.7	-24.0	9.6	-2.8	-0.5
O=C(NNc1ncc(C(F)(F)F)cc1Cl)NC(=O)c1ccccc1Cl	-2.0	1.3	8.2	-13.3	6.3	0.7
Cn1cnc(S(=O)(=O)Nc2ccc(N3CCCCC3)cc2)c1	0.8	-1.1	7.7	86.5*	2.2	-2.1
Cc1cc(/C(N)=N/OC(=O)c2cccc(Cl)c2)no1	-6.6	-2.3	-10.8	-61.4	4.4	-5.9
Cn1ccnc1CS(=O)(=O)c1cc(Cl)c(Oc2ccc([N+](=O)[O-])cc2Cl)c(Cl)c1	104.5*	0.3	-13.5	-55.1	1.0	-0.4
O=C(Nc1cccc(C(F)(F)F)c1)Nc1ccc2nonc2c1	59.4	3.3	-1.9	-26.0	-1.6	-0.6
CCNc1nc2ccc(Cl)cc2nc1NCC	-15.6	29.5	-1.2	-4.3	-1.9	-0.6
COCc1cc(=O)[nH]c(COc2ccc(Cl)cc2)n1	-8.6	-0.4	9.8	-33.3	1.9	0.2
Cc1c(C#N)c(=O)[nH]c2ccccc12	-16.7	-2.3	3.8	-37.1	2.2	-0.1
COc1cc(CCC(=O)NNC(=S)Nc2ccc(F)cc2)cc(OC)c1OC	1.2	1.0	-3.8	12.6	91.5*	0.3
N#CC(C#N)=NNc1ccc(Cl)c(Cl)c1C#N	31.2	6.6	18.3	-26.1	15.5	-0.6
O=C(Nc1ccc(Oc2cccc(C(F)(F)F)c2)nc1)c1ccc2c(c1)CCO2	90.1*	-7.1	-8.5	-3.4	4.3	-0.9
COc1ccc(-c2cc(C(F)(F)F)n3nc(C4CC4)cc3n2)cc1	85.0*	0.8	19.7	-3.2	-3.3	-0.8
CCOC(=O)c1c(C)csc1NC(=O)c1cccs1	-10.0	-1.8	1.7	-26.1	-1.2	-0.9
CC1(C)CC(Nc2ccc(Nc3ccccc3)cc2)CC(C)(C)N1	-8.9	4.6	24.3	103.4*	3.9	-0.3
Cc1ccc(N2CC(=O)N(N)CC2=O)cc1	-7.6	2.6	-12.9	-70.4	1.6	-0.1
Cc1cc(-c2n[nH]c(=S)n2C)nn1-c1ccc([N+](=O)[O-])cc1	99.7*	2.2	-18.9	-37.6	-0.7	-1.4
c1ccc(Sc2c(-c3ccccc3)nc3sccn23)cc1	17.7	-4.3	-7.3	6.4	-0.9	-0.5
O=c1c2cc(-c3ccccc3)sc2nnn1/N=C/c1cccs1	71.2	-1.3	70.9*	-49.1	3.2	0.1
